Where a name gives a salt, the structure may show the parent alone. ± gives the standard deviation.

Assay [1] concerns Jurkat. The assay can be described thus: mean cell size (FSC-A) relative to DMSO control (fraction of control); higher = larger cells. The settings on record: 48 h. The method, boiled down: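 Jurkat cells at 600 cells/µl were incubated for 1 h and then treated for 48h with the Enzo Screen-Well FDA Approved Drug Library v2.0 at 25µM, with DMSO at 0.9% (v/v) final. Compounds that reduced counts below 20% of controls were retested in 10-fold dilutions down to 25nM. Cell count and mean cell size, taken as forward scatter area, were measured by flow cytometry relative to solvent-only controls. Each plate carried 6-12 controls, and values are means of 3 biological replicates.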

Assay [2] has as its system Jurkat. Description: cell count relative to DMSO control (fraction of control); higher = more cells (less growth inhibition). The settings on record: 48 h.

Turning to `CC(C)[C@H](N)C(=O)OCC(CO)OCn1cnc2c(=O)[nH]c(N)nc21` (some centres not stated) [Valganciclovir·HCl] (concentration: 25 µM), in the assay with Jurkat [1], the mean cell size came out at 1.06 ± 0.054. The cell count in the assay on Jurkat [2] was determined as 0.892 ± 0.099.

In the assay with Jurkat [1], `CCOc1nc2cccc(C(=O)O)c2n1Cc1ccc(-c2ccccc2-c2nnn[nH]2)cc1` [Candesartan] (concentration: 25 µM) displayed a mean cell size of 1.01 ± 0.042. In the assay on Jurkat [2], this molecule registered a cell count of 0.901 ± 0.11.

Regarding `COc1ccccc1Oc1c(NS(=O)(=O)c2ccc(C(C)(C)C)cc2)nc(-c2ncccn2)nc1OCCO` [Bosentan] (concentration: 25 µM), the mean cell size in the assay with Jurkat [1] is 0.975 ± 0.018. Besides, the cell count with Jurkat [2] came to 0.675 ± 0.068.

`CCCCCCCCCC(=O)N[C@@H](Cc1c[nH]c2ccccc12)C(=O)N[C@H](CC(N)=O)C(=O)N[C@@H](CC(=O)O)C(=O)N[C@@H]1C(=O)NCC(=O)N[C@@H](CCCN)C(=O)N[C@@H](CC(=O)O)C(=O)N[C@H](C)C(=O)N[C@@H](CC(=O)O)C(=O)NCC(=O)N[C@H](CO)C(=O)N[C@@H]([C@H](C)CC(=O)O)C(=O)N[C@@H](CC(=O)c2ccccc2N)C(=O)O[C@@H]1C` [Daptomycin] (concentration: 25 µM) had a mean cell size in the assay with Jurkat [1] of 0.975 ± 0.025. The molecule further registered a cell count with Jurkat [2] of 0.917 ± 0.039.

With `C#C[C@]1(O)CC[C@H]2[C@@H]3CCc4cc(O)ccc4[C@H]3CC[C@@]21C` [Ethinyl Estradiol] (concentration: 25 µM), the mean cell size in the assay with Jurkat [1] came to 1.22 ± 0.075. This molecule also showed a cell count in the assay with Jurkat [2] of 0.263 ± 0.035.

`Cc1ccc(N(CC2=NCCN2)c2cccc(O)c2)cc1` [Phentolamine·HCl] (concentration: 25 µM): the mean cell size with Jurkat [1] turned out to be 1.09 ± 0.072. Besides, the cell count in the assay with Jurkat [2] worked out at 0.612 ± 0.16.

As for `N[C@@H]1CONC1=O` [Cycloserine] (concentration: 25 µM), in the assay on Jurkat [1], the mean cell size came to 0.966 ± 0.013. The molecule further showed a cell count in the assay with Jurkat [2] of 0.475 ± 0.095.

With `C=C1/C(=C\C=C2/CCC[C@]3(C)[C@@H]([C@H](C)CCCC(C)(C)O)CC[C@@H]23)C[C@@H](O)C[C@@H]1O` [Calcitriol] (concentration: 25 µM), in the assay on Jurkat [1], the mean cell size is 0.8848 ± 0.0063. Besides, the cell count in the assay on Jurkat [2] was 0.893 ± 0.088.

For `Cc1c2oc3c(C)ccc(C(=O)N[C@@H]4C(=O)N[C@H](C(C)C)C(=O)N5CCC[C@H]5C(=O)N(C)CC(=O)N(C)[C@@H](C(C)C)C(=O)O[C@@H]4C)c3nc-2c(C(=O)N[C@@H]2C(=O)N[C@H](C(C)C)C(=O)N3CCC[C@H]3C(=O)N(C)CC(=O)N(C)[C@@H](C(C)C)C(=O)O[C@@H]2C)c(N)c1=O` [Dactinomycin (= Actinomycin D)] (concentration: 25 nM), the mean cell size in the assay on Jurkat [1] amounted to 0.784 ± 0.019. The same molecule yielded a cell count with Jurkat [2] of 0.49 ± 0.11.

For the molecule `CCN(CC)CCNC(=O)c1cc(Cl)c(N)cc1OC` [Metoclopramide·HCl] (concentration: 25 µM), in the assay with Jurkat [1], the mean cell size came to 0.951 ± 0.018. For the same molecule, the cell count in the assay on Jurkat [2] came out at 0.758 ± 0.16.

In turn, `Cc1cnc(NC(=O)C2=C(O)c3ccccc3S(=O)(=O)N2C)s1` [Meloxicam] (concentration: 25 µM) registered a mean cell size with Jurkat [1] of 0.9071 ± 0.0086. Also, the cell count in the assay on Jurkat [2] turned out to be 0.808 ± 0.066.

Consider `CCc1nn(CCCN2CCN(c3cccc(Cl)c3)CC2)c(=O)n1CCOc1ccccc1` [Nefazodone·HCl] (concentration: 25 µM), for which, in the assay with Jurkat [1], the mean cell size worked out at 0.924 ± 0.015. Besides, the cell count in the assay on Jurkat [2] came to 0.601 ± 0.02.

On to `NC[C@H]1O[C@H](O[C@H]2[C@H](O)[C@@H](O[C@H]3O[C@H](CO)[C@@H](O)[C@H](N)[C@H]3O)[C@H](N)C[C@@H]2N)[C@H](N)C[C@@H]1O` [Tobramycin] (concentration: 25 µM), for which the mean cell size with Jurkat [1] came to 1.01 ± 0.054. Moreover, the cell count with Jurkat [2] is 0.65 ± 0.082.

Regarding `Cc1cccc(C)c1OCC(C)N` (configuration not stated) [Mexiletine·HCl] (concentration: 25 µM), the mean cell size with Jurkat [1] is 0.983 ± 0.012. Further, the cell count in the assay on Jurkat [2] turned out to be 0.719 ± 0.014.

Molecule `Cc1ccc(C(=O)c2cc(O)c(O)c([N+](=O)[O-])c2)cc1` [Tolcapone] (concentration: 25 µM) gave a mean cell size with Jurkat [1] of 0.966 ± 0.023. Moreover, the cell count with Jurkat [2] was determined as 0.864 ± 0.15.

In the assay with Jurkat [1], `Cc1cc(C)cc(OCC2CNC(=O)O2)c1` (configuration not stated) [Metaxalone] (concentration: 25 µM) showed a mean cell size of 0.998 ± 0.054. Further, the cell count in the assay with Jurkat [2] is 0.853 ± 0.17.

For the molecule `O=C(O)Cc1ccccc1Nc1c(Cl)cccc1Cl` [Diclofenac·Na Salt] (concentration: 25 µM), in the assay with Jurkat [1], the mean cell size stood at 0.978 ± 0.039. Moreover, the cell count in the assay with Jurkat [2] was 0.725 ± 0.073.

In the assay with Jurkat [1], `C#C[C@]1(O)CC[C@H]2[C@@H]3CCC4=CCCC[C@@H]4[C@H]3C(=C)C[C@@]21CC` [Desogestrel] (concentration: 25 µM) displayed a mean cell size of 0.943 ± 0.018. Also, the cell count in the assay with Jurkat [2] was found to be 1.03 ± 0.027.

`Cn1c2ncnc-2c(O)n(C)c1=O` [Oxtriphylline] (concentration: 25 µM) displayed a mean cell size in the assay on Jurkat [1] of 0.953 ± 0.021. Besides, the cell count with Jurkat [2] came to 0.761 ± 0.13.

On to `CCCNC(=O)NS(=O)(=O)c1ccc(Cl)cc1` [Chlorpropamide] (concentration: 25 µM), for which the mean cell size in the assay on Jurkat [1] worked out at 1.04 ± 0.021. In the assay on Jurkat [2], the cell count was 1.02 ± 0.048.

Molecule `CCCCN1CCCCC1C(=O)Nc1c(C)cccc1C` (configuration not stated) [Bupivacaine·HCl] (concentration: 25 µM) gave a mean cell size with Jurkat [1] of 0.982 ± 0.02. The molecule further returned a cell count in the assay with Jurkat [2] of 0.656 ± 0.097.

(Values after the supplement of paper PMC4709259.)
